GLP1R inv ag – inverse agonists of human GLP-1 receptor | P43220 | HEK293 GLP-1R CRE-luciferase, luminescence, 24 h; GLP-1R form is constitutively active | Potency, µM (titrated, usually from 38.3 µM), for the others: at the highest dose activity change, negative = inhibition, usual class: inhibitors | 410,000 compounds, 1.6% hits | AID 624417; further: on the % scale 0 is the no-effect control and ±100 the full control effect; nearly all actives have a fitted effect of over 55% in size
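Inverse agonism was detected as reduced cAMP-driven luciferase luminescence after 24 h compound treatment. The cells were HEK293 clones expressing constitutively active human GLP-1R with the reporter. Reporter-only and GPR119 cell lines served as counterscreen controls.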
PTHR1 agonist – PTHR1 (human) receptor agonism; Q03431; HEK293 GP2 PTHR1 cells, GloSensor cAMP luminescence, 1 h; Potency, µM (titrated, usually from 115 µM), inactives show at the top dose activation, most hits filed as activators; 410,000 compounds, 0.075% hits; further: nearly all actives have a fitted effect of over 55% in size
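HEK-293-derived GP2 cells expressing PTHR1 and a GloSensor cAMP reporter, 3,000/well, plated overnight, given luciferin plus IBMX (each 0.5 mM as added) for 1 h at 37 °C, then compound for 1 h at 37 °C. Luminescence was read after 15 min at room temperature.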
GLS inhibitor – blocks human kidney-isoform glutaminase activity; Potency, µM (titrated, usually from 45.5 µM), for the others: at the highest dose activity change, negative = inhibition, most hits filed as inhibitors; GLS enzymatic activity, qHTS titration; AID 624170; 410,000 compounds, 0.21% hits; O94925; further: on the % scale 0 is the no-effect control and ±100 the full control effect
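Two-point fluorescence kinetic (t0, 30 min RT) for hKGA; glutamate detected via glutamate oxidase–HRP–Amplex Red. Substrate: 1 mM L-glutamine solution; buffer 45 mM KH2PO4, pH 8.2.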
Glioma ERSR ind – ER stress response induction in glioma; U87-MG GRP78 promoter luciferase reporter, 16 h; AID 602332; 420,000 compounds, 0.02% hits; Potency, µM, for inactives: top-dose activation, actives largely listed as activators; further: series mostly up to about 76 µM; % of control where 0% means no effect; nearly all actives have a fitted effect of over 35% in size
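ERSR induction read as luciferase luminescence (Bright-Glo, 10 min at room temperature) in stably transfected human U87-MG glioma cells exposed to compounds for 16 h, using GRP78 as sensor.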
12-LOX inh – blocks human arachidonate 12S-lipoxygenase | 580,000 compounds, 1.1% hits | Potency, µM (top dose mostly 108 µM), inactives show top-dose activity change, negative = inhibition, usual class: inhibitors | P18054 | purified 12hLO, xylenol orange hydroperoxide absorbance; further: on the % scale 0 is the no-effect control and ±100 the full control effect
Target sequence (P18054 whole entry, looked up): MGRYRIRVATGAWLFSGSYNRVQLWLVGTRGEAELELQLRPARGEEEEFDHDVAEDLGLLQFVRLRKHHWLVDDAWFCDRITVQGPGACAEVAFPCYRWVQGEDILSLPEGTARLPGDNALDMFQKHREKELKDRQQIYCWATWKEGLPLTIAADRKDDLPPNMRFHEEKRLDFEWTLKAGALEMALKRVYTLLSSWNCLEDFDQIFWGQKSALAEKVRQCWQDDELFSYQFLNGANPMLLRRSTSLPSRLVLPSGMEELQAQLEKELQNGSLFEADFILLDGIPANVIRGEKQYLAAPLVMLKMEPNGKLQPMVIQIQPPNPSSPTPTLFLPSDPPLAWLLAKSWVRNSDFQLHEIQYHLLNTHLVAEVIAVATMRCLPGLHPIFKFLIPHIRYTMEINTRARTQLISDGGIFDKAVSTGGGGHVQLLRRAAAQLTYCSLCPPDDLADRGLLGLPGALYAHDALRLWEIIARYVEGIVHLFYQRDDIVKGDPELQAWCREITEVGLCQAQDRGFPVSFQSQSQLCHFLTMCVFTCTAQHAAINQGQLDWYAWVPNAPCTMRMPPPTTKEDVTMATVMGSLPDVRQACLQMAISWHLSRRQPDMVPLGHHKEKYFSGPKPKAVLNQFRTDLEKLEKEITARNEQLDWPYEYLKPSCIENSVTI
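Purified human 12hLO (150 nM final) in 25 mM Hepes, 0.01% Triton X-100, pH 7.0 was preincubated 15 min at room temperature with compound. Then 40 uM arachidonic acid was added, 30 min. Hydroperoxide was read by Fe-XO absorbance ratio 573/405 nm.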
GLP1R ag – activates the human GLP-1 receptor; HEK293 GLP-1R CRE-luciferase, luminescence, 4-6 h; cells express a hypersensitive GLP-1R form; Potency, µM (doses to about 45.6 µM), without a hit: top-dose activation, most hits filed as activators; 380,000 compounds, 0.007% hits; AID 624172; further: % of control where 0% means no effect
* marks the source's active call; other numbers are inactive results; ! = a repeat was not active; [ ] = another dose, or the depositor's remark. This is a sample that favours compounds with a hit; in the whole collection about 2.3% have one here. The call rests on the fitted dose curve; in most records, active means well fitted curve in the direction sought with a large enough effect; inconclusive means small, poorly fitted or top-dose-only effect, or another doubt; inactive means no such curve, though single readings can be large; an effect the other way counts as inactive or inconclusive. Potency means the concentration at half of the fitted maximal effect.

Screening O=C(NCc1ccccc1)c1cccc(COc2cccc(Cl)c2)c1 returned GLP1R inv ag 7.9µM*, PTHR1 agonist inactive, GLS inhibitor 4%, Glioma ERSR ind -4%, 12-LOX inh 0% and GLP1R ag -2%.
Screening O=C(Nc1cc(C(F)(F)F)ccc1Cl)C(F)(F)C(F)(F)C(F)(F)C(F)(F)C(=O)Nc1cc(C(F)(F)F)ccc1Cl returned 12-LOX inh -23%.
c1ccc(SCCN2CCN(c3ccccc3)CC2)cc1 was read as GLP1R inv ag inconclusive, PTHR1 agonist -17%, GLS inhibitor 28%, Glioma ERSR ind 4%, 12-LOX inh 13µM* and GLP1R ag -1%.
`O=C1Nc2c(Cl)cc(Cl)cc2C12Nc1ccccc1S2` (configuration not stated) gave 12-LOX inh 35µM*.
Screening Cc1nc(SCC(=O)NC(C)(C#N)C2CC2)c2c(-c3cccs3)csc2n1 (configuration not stated) returned GLP1R inv ag 6.3µM*, PTHR1 agonist -3%, GLS inhibitor -2%, Glioma ERSR ind 0%, 12-LOX inh -7% and GLP1R ag 3%.
`COc1ccc(N(CC(=O)NC(C)c2ccccc2)S(=O)(=O)c2c(C)noc2C)cc1` (configuration not stated) gave GLP1R inv ag 8.9µM*!, PTHR1 agonist -28%, GLS inhibitor 3%, Glioma ERSR ind -4%, 12-LOX inh -10% and GLP1R ag -2%.
Screening CC(C#N)OC(=O)c1cc(-c2cccs2)nc2ccccc12 (configuration not stated) returned 12-LOX inh -14%.
`CCOc1cc(C(=O)Nc2cnc3ccccc3c2)ccc1OC` gave 12-LOX inh -5%.
For CCCCCCCCCCOC(=O)C[N+](C)(C)Cc1ccccc1 the results were 12-LOX inh 45µM*.
For CCOc1cccc2cc(-c3cc(=O)oc4cc(OCC(=O)OC(C)(C)C)ccc34)c(=O)oc12 the results were 12-LOX inh 1%.
For Cc1ccc(/C=N/Nc2nc3ccccc3s2)o1 the results were GLP1R inv ag inconclusive, PTHR1 agonist -36%, GLS inhibitor 8.9µM*, Glioma ERSR ind -6%, 12-LOX inh inconclusive and GLP1R ag -1%.
`COc1ccc(C(=O)Nc2sc3c(c2C(N)=O)CCCC3)cc1OC` gave Glioma ERSR ind 5% and 12-LOX inh 231%.
`CC(C)C[C@@H](CO)N(Cc1ccccc1)S(=O)(=O)N(Cc1ccccc1)[C@@H](CO)CC(C)C` gave GLP1R inv ag 2.5µM*, PTHR1 agonist -24%, GLS inhibitor -5%, Glioma ERSR ind -6% and GLP1R ag -2%.
Screening COc1ccc(CNc2ccnc(-c3cccnc3)n2)c(OC)c1 returned Glioma ERSR ind -1% and 12-LOX inh 45µM*.
`C=C(C)CNC(=S)NNC(=O)CCn1c2ccccc2c2ccccc21` gave GLP1R inv ag inconclusive, PTHR1 agonist -20%, GLS inhibitor -11%, Glioma ERSR ind -3%, 12-LOX inh inconclusive and GLP1R ag 9%.
For O=C(CCc1nc(CSc2n[nH]c(-c3ccccc3)n2)no1)Nc1ccc2ccccc2c1 the results were 12-LOX inh 4%.

Screens deposited in PubChem by National Center for Advancing Translational Sciences (NCATS).
